Out of some 360,000 compounds screened, about 7,500 (2.1%) were called active. Another 8% or so got no clear call; they are omitted. The call rests on the fitted dose curve; in most records, active means well fitted cell-killing curve with a large enough effect; inconclusive means small, poorly fitted or top-dose-only effect, or effect the other way, or another doubt; inactive means no such curve, though single readings can be large or run the other way. The list comes from a sample in which actives are over-represented; it also holds similar structures and randomly drawn compounds. A call without a number means that no potency is given here.
Experiment: qHTS for induction of synthetic lethality in tumor cells producing 2HG: qHTS for the HT-1080-IDH1KD cell line
Settings: HT-1080 IDH1 knockdown viability, ATP luminescence, 48 h; series mostly up to 46.1 µM
Summary of the method: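 In this qHTS, HT-1080 cells depleted of IDH1 are exposed for 48 h at 37 °C to compound titrations. Toxicity is scored from CellTiter-Glo luminescence, with DMSO as full viability and medium alone as none.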
Potency means the concentration at half of the fitted maximal effect.

Row | Compound | Potency
1 | CCCCCCN1C[C@@H](O)[C@H](n2cc(COC(=O)c3ccccc3)nn2)C[C@@H]1c1ccc(Cl)cc1 | inactive
2 | O=C(NOCc1ccccc1)c1cccc([N+](=O)[O-])c1 | inactive
3 | COC(=O)[C@@]1(Cc2ccc(F)cc2)[C@H]2c3cc(C(=O)N(C)C)n(CCc4c[nH]c5ccc(OC)cc45)c3C[C@H]2CN1C(=O)c1ccccc1 | inactive
4 | COc1ccccc1CNC(=O)c1cc(=O)c2ccccc2o1 | inactive
5 | Cc1ccccc1OS(=O)(=O)c1cccc([N+](=O)[O-])c1 | inactive
6 | Cc1oc2c(c1C(=O)N1CCOCC1)C(=O)c1ccccc1C2=O | 9.2 µM (active)
7 | O=C(CCN1CCCCC1)Nc1ccc(F)c(F)c1 | inactive
8 | O=C(O)CSc1nnc(-c2ccc3c(c2)OCO3)n1-c1ccccc1 | inactive
9 | CCCC(=O)N1CCC1(C)C(=O)NS(=O)(=O)c1ccc(Cl)cc1 (centres undefined) | inactive
10 | COc1ccc(-c2c(-c3ccc(OC)cc3O)nc(C)nc2C(F)(F)F)cc1 | inactive
11 | N#CCCC(C#N)(c1cccnc1)N1CCOCC1 (centres undefined) | inactive
12 | COc1cc(OC)c2c(-c3cccc(-c4cccc(N)c4)c3)cc(=O)oc2c1 | 5.17 µM (active)
13 | Cc1ccc(-c2nn(-c3ccccc3)cc2C(=O)Nc2cccc(S(=O)(=O)N3CCOCC3)c2)cc1 | inactive
14 | CC(=O)Nc1ccc(S(=O)(=O)N(C)c2nc3ccccc3nc2Cl)cc1 | inactive
15 | COc1ccc(NC(=O)CN2C(=O)NC(C)(c3ccccc3)C2=O)cn1 (centres undefined) | inactive
16 | CCc1cccc(CC)c1N1C(=O)CC(Sc2ccccc2N)C1=O (centres undefined) | inactive
17 | S=C(NCCCc1ccccc1)Nc1ccc(Br)cc1 | 16.4 µM (active)
18 | C[C@@H]1CN([C@@H](C)CO)S(=O)(=O)c2ccc(-c3ccc(C(=O)N(C)C)cc3)cc2O[C@@H]1CN(C)Cc1ccccc1C(=O)O | inactive
19 | OC[C@@H]1CN(Cc2cccs2)C[C@H](n2cnc3c(NC4CCCC4)ncnc32)O1 | inactive
20 | COc1ccc2c(c1)c(=Cc1ccc(N(C)C)cc1)c1cc(-c3ccccc3)[n+](C)n12 | 5.17 µM (active)

Row | Compound | Potency
21 | CCCC/C=C/c1cccc2nncn12 | inactive
22 | Cc1ccc(-c2cc(=O)c3ccc(F)cc3[nH]2)cc1 | inactive
23 | CCOC(=O)COc1nc(C)cc(C(F)(F)F)c1C#N | inactive
24 | COc1ccc2sc(-c3ccc(N(C)C)cc3)c(-c3ccc4cc[nH]c4c3)c2c1 | inactive
25 | COc1ccc(C(=O)NCC2CCCO2)cc1S(=O)(=O)NCc1ccc(Cl)cc1 (centres undefined) | inactive
26 | Cn1nc(N)c2ncc(C(Cl)(Cl)Cl)nc21 | inactive
27 | CC(=O)c1cccc(-c2cnc3c(NC=O)cc(-c4ccc(N5CCN(C)CC5)cc4)cn23)c1 | inactive
28 | O=C(O)C1=C(C(=O)O)C2CCC1C2 | inactive
29 | C[C@@H]1CN([C@@H](C)CO)C(=O)c2c(c3ccccc3n2C)-c2ccccc2CO[C@H]1CN(C)C(=O)C1CC1 | inactive
30 | Cc1ccc(OCC(=O)OC(C)CN(C)Cc2ccccc2)cc1 (centres undefined) | inactive
31 | Fc1ccc(NC(=S)N2CCc3[nH]c4ccccc4c3C2)cc1 | inactive
32 | COc1ccccc1NC(=O)[C@H](COCc1ccccc1)NC(=O)OC(C)(C)C | inactive
33 | Cc1ccc([C@H]2N[C@]3(CCCN(CC4CCCCC4)C3=O)[C@H]3C(=O)N(Cc4ccccc4)C(=O)[C@@H]23)cc1 | inactive
34 | Cc1ccc(S(=O)(=O)N2CCC(=O)N([C@H](COCc3ccccc3)C(C)C)CC2)cc1 | inactive
35 | CC[C@]1(O)C[C@@H]2CN(CCc3c([nH]c4ccccc34)[C@@](C(=O)OC)(c3cc4c(cc3OC)N(C)[C@H]3[C@@](O)(C(=O)OC)[C@H](OC(C)=O)[C@]5(CC)C=CCN6CC[C@]43[C@@H]65)C2)C1 | 0.0366 µM (active)
36 | CC(C)Oc1cc(F)ccc1-c1cc(C(=O)Nc2ccc(F)cc2)[nH]n1 | inactive
37 | CCCc1nc2ccccc2c(=O)n1NC(=O)c1c(O)c2ccccc2[nH]c1=O | 11.2 µM (active)
38 | COc1ccccc1NC1=NC(c2ccc(Cl)cc2)N=C(N)N1 (centres undefined) | 5.62 µM (active)
39 | CCc1cc(C(=O)N(CC)CC(=O)Nc2c(F)cccc2F)sc1C | inactive
40 | CCOC(=O)N1CCN(S(=O)(=O)c2ccc(OC)cc2)CC1 | inactive

Row | Compound | Potency
41 | O=C(Nc1ccccc1Cl)/C(Cl)=C(\Cl)S(=O)c1ccccc1 (centres undefined) | 6.51 µM (active)
42 | COc1ccc(OC)c(C2C3=C(N=c4s/c(=C\c5cccc(O)c5)c(=O)n42)c2ccccc2CC3)c1 (centres undefined) | 20.6 µM (active)
43 | COc1cc(OC)cc(C(=O)N[C@H](C(=O)NNC(=O)c2ccc(Br)cc2)C(C)C)c1 | inactive
44 | COc1ccc(C(O)c2nc(-c3ccc4c(c3)OCO4)cs2)cc1 (centres undefined) | inactive
45 | CC1=C(C(=O)N2CCOCC2)CC(CC(=O)NCc2ccco2)C(=O)N1Cc1ccc(F)cc1 (centres undefined) | inactive
46 | CC(C)C[C@H](NC(=O)N1CC(=O)Nc2ccccc21)C(=O)N[C@H](Cc1ccccc1)C(=O)O | inactive
47 | C[C@@H]1CN([C@@H](C)CO)C(=O)c2cc(Br)cnc2O[C@@H]1CN(C)C(=O)C1CCCCC1 | inactive
48 | Cc1cc(C(C)(C)C)cc(C)c1N | inactive
49 | O=C(NCCc1ccccc1)c1cccc(NC(=O)c2ccccc2)c1 | inactive
50 | CCn1c(C(O)c2cc(OC)ccc2OC)nc2ccccc21 (centres undefined) | inactive
51 | Cc1[nH]n(-c2ccc([N+](=O)[O-])cc2)c(=O)c1C=NCCN1CCN(C(=O)c2ccccc2F)CC1 | inactive
52 | CCOC(=O)c1c(C)[nH]c2c1-c1ccccc1C(=O)C2=O | 2.91 µM (active)
53 | COc1ccc(C(=O)C(OP(=O)(OC)OC)c2ccccc2OC)cc1 (centres undefined) | inactive
54 | NS(=O)(=O)c1ccc(CCNc2nc(C(F)(F)F)nc3ccccc23)cc1 | inactive
55 | COc1ccc(CCNCc2c(-c3ccccc3)n(C)c3ccccc23)cc1 | 14.6 µM (active)
56 | Cc1ccccc1C(=O)Nc1ccc(N2CCCCCC2)cc1 | 14.6 µM (active)
57 | CCOC(=O)C1=CC[C@@H](c2ccccc2)N(S(=O)(=O)c2ccc(C)cc2)[C@H]1c1ccc(CC)cc1 | inactive
58 | CNc1cnc(-c2cc(OC)c(OC)c(OC)c2)cn1 | inactive
59 | CC(=O)C[C@@H]1OC[C@H](C)N1S(=O)(=O)c1ccc(C)cc1 | inactive
